Measurements reported in the OligoGym collection.

These sequences were tested against KBTBD12 (assay: pooled miR-30 sensor sort-seq; sequence = guide strand). Details: shRNA.
Further: reference of the scale not given here.

Sequence | sensor-assay potency score (higher = more potent)
TTTAATAACACCGACACACTTT | 0.48
TTCTTTGTTATGATTTACCCAT | -0.456
TACAGCTGTACTGAATCGGTAC | -0.257

What follows are sequences tested against KCNAB2 in the same assay as above. Details: shRNA.

Sequence | sensor-assay potency score (higher = more potent)
TGACAGTTTCGGAAGGACCTGT | 0.657
TATCTTGTGGAACAGCTCCGGC | -1.17
TTCGATTATGTGCTTCCTGGAC | -0.692
TTGGTGGTGATGACGAGGCTGG | -0.706
TTTCTCACGCTGGAACATGTGG | -0.804
CAAAATACTATCAATCTCGTGG | -0.486
TTTCAGACCTTCGATTATGTGC | -0.469
ATGATCTCCATGGAGCTCCAGC | -1.53
TAGACTTCTGCTGTATCGAAGA | -0.756
TTCTGCTGTATCGAAGAGGTTG | -0.594
AATACTATCAATCTCGTGGATA | -1.21
TTCCTGTAGATCATCCCGGGGG | -0.0548

What follows are sequences tested against KCNB1 in the same assay as above. Details: shRNA.

Sequence | sensor-assay potency score (higher = more potent)
TTCATCTGCTCTTTCTTCTGGT | 0.512
TTTCTCAACCACAATGTCCATC | -0.571
TACTTTGTCTTTCTTACCCATA | -1.04
TAGAAGTTGAGGATGGAGGTGA | 0.819
TTTTCTCCGATCTTGTCCCCGT | -0.234
TAGATCTCGTCGATGCCCCAGT | -0.693
TACTCGTTGTCGTCGAGGCTGT | -0.424
TTTGAACTTGGTGTCGTCCTCA | 0.816
TTAGTTTTCATGGAACTCTTGG | 0.191
TACATGTCTTCCAACTGCTGAA | -0.486
TTGAACTTGGTGTCGTCCTCAT | 0.219

Each sequence was assayed against KCNC1 in the same assay as above. Details: shRNA.

Sequence | sensor-assay potency score (higher = more potent)
TTGCGTGCCATTGCGAACGTTC | -0.65
TACTTAGCAATGACAGGGCTTT | -0.252
TTTTCTTTGGTAGTTTCTGCTT | -0.644
ATGAACTCTACCTTGTTGGGGC | 0.181
TTCTTTGGTAGTTTCTGCTTAG | -0.569
TTTCTTTGGTAGTTTCTGCTTA | 0.312
TTCTTGATGAACTCTACCTTGT | -0.835
TAGTAGTTCAGGATGTGCGCGA | 0.436
TTGATGAACTCTACCTTGTTGG | 0.0525
AATTTCTAAAATTTCTTCCTGG | 0.198
TTCAGTTTGGAATCTGCTCTGT | 0.183
TAAGGAGTAATACATCCCGAAA | -1.65
